Measured values as given in PubChem BioAssay.
Activity calls are given as the source filed them. Unless noted, no rule for the calls is given here.

Assays:
[1] = system: Wnt5a (protein binding on small-molecule microarray); test: small molecules binding Wnt5a protein – biophysical, small-molecule microarray, 635/667 nm fluorescence, primary screen (AID 1142); conditions: 635 nm fluorescence, higher = more signal;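 also: fluorescence read at 667 nm with signal to noise per printed feature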
[2] = ATP-based viability of Huh7 replicon cells – cell-based, CellTiter-Glo luminescence, basal, 48 h, cytotoxicity control for HCV replication inhibitor project, primary screen (AID 1143); conditions: higher = more signal, called active from +8 up or from −8 down;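 also: Huh7 hepatoma cells carrying a hepatitis C replication reporter with no stimulus; test concentration not given here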
[3] = Pseudomonas biofilm growth suppression – PAO1 strain, BacTiter-Glo luminescence, LB-PBS, primary screen (AID 1144); conditions: P. aeruginosa PAO1 biofilm, 12 h, higher = more signal
[4] = basal CRE-LacZ reporter activity in PC12 – cell-based, unstimulated, primary screen (AID 1145); conditions: no forskolin, luminescence, 4.5 h, higher = more signal, called active from +8 up or from −8 down
[5] = forskolin-driven CRE-LacZ activity in PC12 – cell-based, CRE-LacZ reporter, forskolin-stimulated, primary screen (AID 1146); conditions: luminescence, 4.5 h, higher = more signal, called active from +8 up or from −8 down;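 also: PC12 cells with 6xCRE LacZ reporter stimulated by forskolin 10 µM; beta-galactosidase reporter signal reflecting CREB driven transcription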
[6] = biological target: Streptavidin (Streptomyces avidinii) (UniProt P22629); test: compounds binding control protein streptavidin – biophysical, small-molecule microarray, 635/667 nm fluorescence, artefact control for SMM compound annotation, primary screen (AID 1147); conditions: higher = more signal;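 also: signal reflects streptavidin binding to arrayed compounds as a control protein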
[7] = probe aInhba binding on compound microarray – biochemical, small-molecule microarray, 635/667 nm fluorescence, primary screen (AID 1148); conditions: higher = more signal;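 also: score merges 667nm spot fluorescence with signal-to-noise for antibody binding to printed compounds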
Torsin-1A (Homo sapiens) [8] = biological target: Torsin-1A (Homo sapiens) (UniProt O14656); test: TOR1A wild-type binding on microarray – cell lysate, small-molecule microarray, lysate, 635/667 nm, primary screen (AID 1149); conditions: COS7 hTOR1A-WT lysate, 635 nm fluorescence, higher = more signal
Torsin-1A (Homo sapiens) [9] = biological target: Torsin-1A (Homo sapiens) (UniProt O14656); test: torsin A mutant lysate binding on microarrays – cell lysate, small-molecule microarray, COS7 lysate, 635/667 nm fluorescence, primary screen (AID 1150); conditions: COS7 hTOR1A mutant lysate, 635 nm fluorescence, higher = more signal;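 also: score pools 667 nm emission and signal to noise measuring lysate protein binding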
[10] = system: Sonic hedgehog protein (Shh); test: Sonic hedgehog microarray binding compounds – biochemical, small-molecule microarray, 635/667 nm fluorescence, primary screen (AID 1151); conditions: 635 nm fluorescence, higher = more signal;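 also: Shh protein binding to compounds spotted on small-molecule microarray slides; score combines spot fluorescence intensity with signal-to-noise across triplicate slides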
[11] = optical density shifts of acrAB sulA E. coli – strain DRC41, OD650, 48 h, E. coli filamentation inducer project, primary screen (AID 1152); conditions: higher = more signal, called active from +8 up or from −8 down;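 also: E. coli MC1000 strain DRC41 lacking acrAB efflux pump and sulA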
[12] = probe aLefty1 binding on compound microarray – biochemical, small-molecule microarray, 635/667 nm fluorescence, primary screen (AID 1153); conditions: higher = more signal;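 also: score merges spot fluorescence with signal-to-noise ratio from the scanned slide images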
[13] = plasmodial surface anion channel blockers, osmotic lysis – cell-based, P. falciparum Indochina, OD700, 1 h, primary screen (AID 1154); conditions: P. falciparum Indochina infected RBC osmotic lysis, higher = more signal, called active from +8 up or from −8 down
[14] = plasmodial surface anion channel blockers, osmotic lysis – cell-based, P. falciparum Indochina, OD700, 2 h, primary screen (AID 1155);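 also: lysis reports solute entry through the parasite surface anion channel PSAC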; conditions: P. falciparum Indochina infected erythrocytes, higher = more signal, called active from +8 up or from −8 down
[15] = changes in parasitized red cell lysis, either direction – P. falciparum Indochina, OD700, 3 h, PSAC antagonist project, primary screen (AID 1156); conditions: P. falciparum-infected erythrocytes, osmotic lysis, higher = more signal, called active from +8 up or from −8 down
[16] = plasmodial surface anion channel blockers, osmotic lysis – cell-based, P. falciparum Indochina, OD700, 18 h, primary screen (AID 1157); conditions: P. falciparum Indochina infected erythrocytes, osmotic lysis OD700, 18 h; higher = more signal, called active from +8 up or from −8 down
[17] = S6 kinase pathway phospho-S6 level changes – cell-based, A549, cytoblot, luminescence, serum-stimulated, primary screen (AID 1158); conditions: 5 h, higher = more signal;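 also: serum-stimulated A549 lung adenocarcinoma cells; signal is phosphorylated S6 detected by cytoblot immunostaining with HRP secondary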
[18] = biological target: NADPH oxidase 2 (Homo sapiens) (UniProt P04839); test: compounds shifting NOX2 Amplex Red fluorescence – cell-based, HEK293-NOX2, PMA-stimulated, NOX inhibitor project, primary screen (AID 1159); conditions: 45 min, higher = more signal, called active from +8 up or from −8 down; also: test concentration not given here
[19] = biological target: NADPH oxidase 4 (Homo sapiens) (UniProt Q9NPH5); test: compounds shifting NOX4 Amplex Red fluorescence – cell-based, HEK293-NOX4, tetracycline-induced, NOX inhibitor project, primary screen (AID 1160); conditions: HEK293-NOX4, Amplex Red H2O2 fluorescence, 45 min; higher = more signal, called active from +8 up or from −8 down
[20] = biological target: NADPH oxidase 5 (Homo sapiens) (UniProt Q96PH1); test: compounds shifting NOX5 Amplex Red fluorescence – cell-based, HEK293-NOX5, NOX inhibitor project, primary screen (AID 1161); conditions: HEK293-NOX5, ionomycin, 45 min, higher = more signal
Sequence of NADPH oxidase 5 (Homo sapiens) (Q96PH1 whole entry, looked up): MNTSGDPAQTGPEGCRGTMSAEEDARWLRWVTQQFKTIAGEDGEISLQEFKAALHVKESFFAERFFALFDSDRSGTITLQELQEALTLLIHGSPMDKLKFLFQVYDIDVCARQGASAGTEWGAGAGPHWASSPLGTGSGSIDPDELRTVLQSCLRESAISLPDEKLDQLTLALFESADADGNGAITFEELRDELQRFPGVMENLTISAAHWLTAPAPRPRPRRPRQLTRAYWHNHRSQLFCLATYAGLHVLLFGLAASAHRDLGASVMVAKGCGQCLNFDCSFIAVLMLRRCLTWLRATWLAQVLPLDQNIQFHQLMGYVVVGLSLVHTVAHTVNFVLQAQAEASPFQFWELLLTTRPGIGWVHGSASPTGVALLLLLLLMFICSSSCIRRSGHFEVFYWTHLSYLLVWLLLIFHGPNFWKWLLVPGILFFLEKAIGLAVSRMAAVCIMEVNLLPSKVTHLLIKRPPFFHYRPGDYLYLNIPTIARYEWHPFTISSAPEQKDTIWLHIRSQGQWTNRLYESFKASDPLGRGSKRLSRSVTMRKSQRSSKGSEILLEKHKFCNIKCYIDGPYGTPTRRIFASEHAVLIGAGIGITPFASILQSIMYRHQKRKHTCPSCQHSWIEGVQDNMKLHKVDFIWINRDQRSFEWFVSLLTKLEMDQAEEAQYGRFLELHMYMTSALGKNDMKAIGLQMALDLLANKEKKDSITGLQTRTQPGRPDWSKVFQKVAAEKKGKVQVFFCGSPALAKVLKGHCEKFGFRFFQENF

Sequence of Streptavidin (Streptomyces avidinii) (P22629 whole entry, looked up): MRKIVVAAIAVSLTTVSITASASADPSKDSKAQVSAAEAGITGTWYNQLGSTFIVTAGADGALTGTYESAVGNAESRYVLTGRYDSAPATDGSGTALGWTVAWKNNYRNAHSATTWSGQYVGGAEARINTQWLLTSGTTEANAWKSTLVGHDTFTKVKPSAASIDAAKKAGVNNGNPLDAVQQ
Sequence of Torsin-1A (Homo sapiens) (O14656 whole entry, looked up): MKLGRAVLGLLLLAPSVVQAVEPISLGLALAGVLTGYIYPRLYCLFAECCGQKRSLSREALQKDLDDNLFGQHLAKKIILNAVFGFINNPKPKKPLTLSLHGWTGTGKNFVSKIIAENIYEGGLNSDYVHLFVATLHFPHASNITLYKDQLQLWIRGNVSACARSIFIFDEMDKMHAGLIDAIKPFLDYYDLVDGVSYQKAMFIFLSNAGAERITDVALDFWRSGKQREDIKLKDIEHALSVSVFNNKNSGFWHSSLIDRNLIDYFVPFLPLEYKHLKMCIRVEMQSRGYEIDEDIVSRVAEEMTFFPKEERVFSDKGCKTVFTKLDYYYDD
Sequence of NADPH oxidase 4 (Homo sapiens) (Q9NPH5 whole entry, looked up): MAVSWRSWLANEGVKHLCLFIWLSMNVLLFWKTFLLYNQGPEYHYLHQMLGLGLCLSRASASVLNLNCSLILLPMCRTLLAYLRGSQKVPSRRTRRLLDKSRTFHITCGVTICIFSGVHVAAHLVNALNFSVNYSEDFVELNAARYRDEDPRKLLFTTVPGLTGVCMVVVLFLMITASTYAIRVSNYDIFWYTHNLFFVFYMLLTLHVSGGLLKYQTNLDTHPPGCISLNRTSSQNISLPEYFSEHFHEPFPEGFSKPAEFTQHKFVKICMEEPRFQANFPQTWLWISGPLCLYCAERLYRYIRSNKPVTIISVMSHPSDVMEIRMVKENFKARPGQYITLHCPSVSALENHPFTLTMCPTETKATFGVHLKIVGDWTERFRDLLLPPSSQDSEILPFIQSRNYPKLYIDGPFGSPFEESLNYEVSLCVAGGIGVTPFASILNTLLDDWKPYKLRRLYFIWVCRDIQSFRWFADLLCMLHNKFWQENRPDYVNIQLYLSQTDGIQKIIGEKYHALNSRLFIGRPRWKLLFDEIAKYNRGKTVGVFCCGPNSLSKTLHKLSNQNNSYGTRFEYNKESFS
Sequence of NADPH oxidase 2 (Homo sapiens) (P04839 whole entry, looked up): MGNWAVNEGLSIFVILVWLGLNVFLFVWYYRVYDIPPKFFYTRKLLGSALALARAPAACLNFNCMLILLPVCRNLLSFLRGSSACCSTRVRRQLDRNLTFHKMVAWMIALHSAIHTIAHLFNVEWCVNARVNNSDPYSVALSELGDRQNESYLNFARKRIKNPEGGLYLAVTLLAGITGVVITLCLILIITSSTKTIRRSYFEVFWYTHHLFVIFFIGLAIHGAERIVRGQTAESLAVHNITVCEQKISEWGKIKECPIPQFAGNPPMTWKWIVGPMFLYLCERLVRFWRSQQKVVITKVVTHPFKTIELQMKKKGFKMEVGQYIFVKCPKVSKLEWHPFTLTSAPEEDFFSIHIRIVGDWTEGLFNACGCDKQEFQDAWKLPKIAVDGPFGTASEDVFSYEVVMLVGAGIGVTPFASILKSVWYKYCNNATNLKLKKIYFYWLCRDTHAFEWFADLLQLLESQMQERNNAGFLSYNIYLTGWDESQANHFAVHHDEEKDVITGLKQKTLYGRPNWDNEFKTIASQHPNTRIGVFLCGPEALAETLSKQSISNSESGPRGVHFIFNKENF

Compound | composite z-score [1] | z-score [2] | z-score [3] | z-score [4] | z-score [5] | composite z-score [6] | composite z-score [7] | composite z-score (Torsin-1A (Homo sapiens) [8]) | composite z-score (Torsin-1A (Homo sapiens) [9]) | composite z-score [10] | z-score [11] | composite z-score [12] | z-score [13] | z-score [14] | z-score [15] | z-score [16] | z-score [17] | z-score [18] | z-score [19] | z-score [20]
COC(=O)[C@H](C)NC(=O)CCC1CC(OC(=O)NCc2ccc3c(c2)OCO3)CC2(CCCC(COC(=O)NCCCN3CCCC3=O)O2)O1 (stereo not given in full) | 0.151 | -0.849 (inactive) | -0.202 (inactive) | 0.108 (inactive) | 0.833 (inactive) | 0.53 | 0.111 | 0.447 | 0.323 | 0.78 | -0.37 (inactive) | 0.0326 | -0.881 (inactive) | 0.136 (inactive) | -0.257 (inactive) | -0.169 (inactive) | 0.0031 | 1.1 (inactive) | -1.51 (inactive) | -1.74
CCOC(=O)[C@H](Cc1ccccc1)NC(=O)CCC1CC(OC(=O)NCc2cccc3ccccc23)CC2(CCCC(COC(=O)NCCOc3ccccc3)O2)O1 (stereo not given in full) | -0.0525 | -2.73 (inactive) | -1.35 (inactive) | -0.523 (inactive) | 0.57 (inactive) | 0.419 | 0.0667 | 0.0468 | 1.47 | 0.825 | -1.98 (inactive) | -0.0094 | -0.623 (inactive) | -0.824 (inactive) | 0.48 (inactive) | -1.33 (inactive) | 1.01 | 0.0124 (inactive) | 0.762 (inactive) | 1.06
COC(=O)[C@H](C)NC(=O)CC=C[C@@H](C)[C@@H]1C=C[C@H](O)[C@@H](CO)O1 | 0.355 | 0.301 (inactive) | 1 (inactive) | -0.434 (inactive) | 0.222 (inactive) | 0.116 | -0.0918 | 0.945 | 0.394 | 1.39 | 0.645 (inactive) | -0.269 | -0.488 (inactive) | 0.544 (inactive) | -0.0002 (inactive) | 0.0748 (inactive) | 0.244 | 0.534 (inactive) | 0.62 (inactive) | -0.231
COCCNC(=O)OCC1CCCC2(CC(OC(=O)NCc3cccc4ccccc34)CC(CCC(=O)N[C@@H](C)C(=O)OC)O2)O1 (stereo not given in full) | 0.278 | -0.862 (inactive) | -0.496 (inactive) | 0.376 (inactive) | 1.47 (inactive) | 0.403 | -0.157 | 0.413 | 0.41 | 0.971 | 0.434 (inactive) | -0.198 | -1.58 (inactive) | -0.523 (inactive) | -1.28 (inactive) | 0.174 (inactive) | -0.582 | -0.155 (inactive) | 1.49 (inactive) | 2.08
